# Pf Dd2 growth: qHTS Primary assay for Inhibitors of Plasmodium falciparum Dd2 growth in vitro; P. falciparum Dd2 growth, SYBR Green, 72 h; Potency, µM (top dose mostly 28.9 µM), for the others: top-dose activity, negative = inhibition, most hits filed as inhibitors; actives 4.3% (n = 120,000); active = well fitted inhibition curve with a large enough effect;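 also: plate controls were DMSO vehicle for no effect and reference drug for full effect; nearly all actives have a fitted effect of over 65% in size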
#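 Infected erythrocytes (Dd2, 0.3% parasitemia, 2.5% hematocrit final) are added to compound in RPMI-1640/Albumax II medium, grown 72 h at 37C in low oxygen, then lysed with saponin/Triton-X containing SYBR Green and read by fluorescence.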
# The depositor's hits bear a star; i = inactive; [ ] = dose if it differs, or a comment. The entries come from a sample that favours hits as a whole. Potency is read from the fitted curve at half-maximal effect.
SMILES,Pf Dd2 growth
O=C(NC1C[C@H]2CC[C@@H](C1)N2C(=O)Cc1ccsc1)c1ccc(F)cc1 (stereo partly drawn),-24.5%
CCOc1ccc(C(=O)c2cn(CC(=O)Nc3ccc(OC)cc3)c3cc4c(cc3c2=O)OCCO4)cc1,25.2%
CCC1CCCCN1CCNC(=O)CCc1cc2ccccc2[nH]c1=O (stereo not drawn),i
Cn1cc(S(=O)(=O)N2CCCCC2)cc1C(=O)Nc1ccc(OC(F)(F)F)cc1,11.2µM*
CCN1c2cc(C(=O)Nc3ccccc3)ccc2C(=O)N2CCCCCC21 (stereo not drawn),-4.0%
CCc1cc(=O)n(CC(=O)Nc2ccc(OC)c(OC)c2)c(-c2cccc(F)c2)n1,i
N#Cc1cccc(CN2CC[C@@H]3OCC(=O)N(Cc4c[nH]c5ccccc45)[C@H]3CC2)c1,i
COCCNC(=O)C[C@@H]1C[C@@H](C(C)C)[C@H](CNC(=O)C2CC2)C=C1C,8.91µM*
Cc1noc(C)c1[S+](=O)([O-])N1CCc2nc(C(C)C)nc(-c3ccc(Cl)cc3)c2C1,i
COc1ccc(CN2CC(Oc3ccccc3C(=O)NC3CC3)C2)cc1OC,i
COc1cccn(CC(=O)N(C)CCn2nc(C)cc2C)c1=O,-0.2%
Cc1cccc(Cn2c(=O)n(Cc3ccccc3)c(=O)c3sc4ccccc4c32)c1,8.91µM*
CN1CCCC12Cc1ccccc1CN([S+](C)(=O)[O-])C2 (stereo not drawn),-26.6%[44.1 µM]
CC(=O)N1CCN(c2cncc(C(=O)N3CCOCC3)n2)CC(O)C1 (stereo not drawn),-3.8%
CCCn1c(C)cnc1CCNC(=O)CCC1CCCC1,2.51µM*
CN(Cc1ccccc1)Cc1cn([C@H]2CO[C@H]3[C@@H]2OC[C@@H]3NC(=O)NCc2ccccc2)nn1,-13.1%
COCCCNC(=O)N1CC[C@H]2C(=O)NCCCCCCN(Cc3ccncc3)[C@@H]2C1,-19.1%
COCCn1ccc2c(C(=O)Nc3ccc4c(c3)C(=O)N3CCC[C@H]3C(=O)N4)cccc21,-15.7%
CC(=O)N1CCC(C(=O)Nc2nc3c(s2)C[C@]2(C)CC[C@@H]4[C@H](OC(=O)[C@H]4C)[C@H]2[C@@H]3C)CC1,i
CCCCOC(=O)c1ccc(NC(=O)c2sc3nc(C)cc(C)c3c2N)cc1,-13.8%
COc1ccccc1C1C=C(c2ccc(Cl)cc2)Nc2nc(-c3ccc(Cl)cc3)nn21 (stereo not drawn),2.82µM*
CN(Cc1ccccc1)C(=O)[C@H]1O[C@H](CCN2CCOCC2)CC[C@@H]1O,-11.5%[44.1 µM]
Cc1ccsc1C(=O)N1CCc2c(nc3cc[nH]n3c2=O)C1,31.4%
O=C(C1CCCC1)N1CC2(CCN(C3CCCCC3)C2)Cc2ccccc21 (stereo not drawn),10µM*
OC[C@H]1CCN(c2nnnn2-c2ccc(Oc3ccccc3)cc2)C[C@H]1O,0.1%
SMILES,Pf Dd2 growth
CN(C)CCCC(=O)N1CCC2(CC1)CN(C(=O)CCC(=O)O)CCO2,3.2%
CN1c2cc(C(=O)NCc3ccc(F)cc3F)ccc2C(=O)N2CCCC21 (stereo not drawn),i
C#CCNC(=O)C1=NOC2CN(C(=O)C3CC3)CC12 (stereo not drawn),12.3%[44.1 µM]
O=C1NC(=NC2CCCC2)C2(CCCN([S+](=O)([O-])c3cccc(C(F)(F)F)c3)C2)N1c1cccnc1 (stereo not drawn),-28.8%
Cc1ccccc1C(=O)NCC(c1ccc(N(C)C)cc1)N1CCCC1 (stereo not drawn),-19.5%
N#Cc1cccc(C(=O)NCc2nnc3ccc(-c4ccc(F)cc4)nn23)c1,i
O=C(NCCCN1CCOCC1)c1c(OCC2CC2)cc(=O)n2c1CCOCC2,11.0%
COc1ccc(S(=O)(=O)N2CC[C@H]3NC(=O)N(c4ccc(Oc5ccccc5)cc4)C(=O)[C@H]32)cc1,-21.2%
COCc1nnc2n1CCC(NC(=O)COc1ccc(Cl)cc1)CC2 (stereo not drawn),8.7%
COc1ccc(CNC(=O)[C@@H]2Cc3nc[nH]c3CN2Cc2ccc(Cl)cc2)cc1,12.6µM*
O=C(CN1CC2CC(C1)[C@H]1CCCC(=O)N1C2)NCc1ccc(F)cc1 (stereo partly drawn),-1.7%
c1cc2c(cc1CN1CCOCC1)CNCCO2,7.94µM*
O=C(C[C@@H]1CCNC[C@@H]1Cc1cc(CSc2ccccc2)on1)NCCN1CCOCC1,-20.2%
CC(C)S(=O)(=O)c1oc(-c2ccc(F)cc2)nc1S(=O)(=O)c1ccccc1,6.31µM*
CCn1c(C2CCN(S(=O)(=O)c3ccc(OC)cc3)CC2)nn(C)c1=O,4.9%
CCc1ccccc1S(=O)(=O)N1CCN(C2(CC)CCN(C(=O)NC)C2)CC1 (stereo not drawn),-26.9%
CCOC(=O)c1ccc(NC(=O)c2csc3c2CCCC3)cc1,-22.3%
CCOc1ccc(-c2nonc2NC(=O)c2ccc(C)cc2)cc1OCC,2µM*
Cc1ccc(-c2cc3c(=O)n(CCNC(=O)c4ccc(C)s4)ccn3n2)c(C)c1,i
COc1ccc(NC(=O)CCn2cnnn2)cc1NC(=O)c1ccccc1,-9.3%
COC(=O)[C@H](NC(=O)[C@@H]1[C@@H](NC(=O)Nc2cccc(SC)c2)CCN1C(=O)c1cccn1C)C(C)C,i
O=S(=O)(c1cccc(F)c1)N1CC(c2nnc(-c3ccncc3)o2)C2(CCOCC2)C1 (stereo not drawn),-23.1%
O=C(C1CC1)N1CCn2c(nn(-c3ccncc3)c2=O)C1,18.0%[44.1 µM]
O=C(NCc1ccccc1)c1ccccc1OC1CN(Cc2ccsc2)C1,3.98µM*
Cn1cc(CN2Cc3c(cc(N4CCOCC4)nc3-c3ccc(CO)cc3)C2=O)cn1,i
SMILES,Pf Dd2 growth
c1nc(-c2cc(NC3CCNCC3)nc3[nH]ccc23)c2sccc2n1,i
COc1ccc(-c2nc3c(c(-c4ccccc4)n2)CN(C(C)=O)CC3)cc1,i
COc1ccc(NC(=O)Cn2cccc2-c2nc(-c3ccc4c(c3)OCO4)no2)cc1OC,-23.7%
CC(C)NC(=O)C1COC2(CCN(C(=O)CC(C)(C)C)CC2)N1C(=O)c1ccccc1 (stereo not drawn),-25.4%
Cc1cccnc1CN1CCN2C(=O)N(Cc3ccc(F)cc3)C[C@H]2C1,i
CSc1ccc(-c2ccc3c(c2)C(=O)N2CCN(C(=O)CCC(=O)O)C[C@@H]2C(=O)N3)cc1,7.5%
COCCc1nn2c(=O)cc(COC(=O)c3cccs3)nc2s1,45.3%[5.79 µM]
CCCOc1nccnc1NC1CCN(C(=O)c2ccncc2)CC1,91.1%[5.79 µM]
Cc1cc(CN2CCN(c3cccc(C)c3C)CC2)cs1,-19.5%
COc1ccccc1OCC(=O)NC1CC(=O)N(Cc2ccccc2Cl)C1 (stereo not drawn),-18.0%
COc1cccc(CCC(=O)N(C)C2CCc3nnc(C)n3CC2)c1 (stereo not drawn),i
O=c1[nH]nc2n1CCN(C1CCOCC1)CC2,-3.5%
Cc1ccsc1CN1CCCCCNC(=O)CC1c1ccccc1 (stereo not drawn),7.08µM*
COC(=O)c1scc(-c2ccc(C)cc2)c1S(=O)(=O)N1CCN(c2ccccc2F)CC1,11.2µM*
Cc1cnc(-c2cccnc2)n1CC1CCN(CC2CC2)CC1,-14.6%
CCN(CC)S(=O)(=O)c1ccc(NC(=O)[C@H](CSCc2ccccc2)N2Cc3ccccc3C2=O)cc1,5.01µM*
CCC1(N2CCN(C(=O)c3cc(Cl)ccc3OC)CC2)CCN(C(=O)NC)C1 (stereo not drawn),i
COc1ccc(NC(=O)N[C@@H]2C=C[C@@H](c3c(C)nn(-c4ccccn4)c3C)C2)cc1,i
CCC1Oc2ccc(NC(=O)c3ccccc3F)cc2CN(Cc2ccc(OC)cc2)C1=O (stereo not drawn),i
